Results filed as inconclusive are left out. Values without a mark were called inactive. Active and inactive are the calls of the source. Calls come from the whole dose curve; as a rule, active = well fitted cell-killing curve with a large enough effect in the repeat runs; inconclusive = weak or mixed curves, or effect the other way; inactive = flat fitted curve, though single readings scatter.
% is set by controls: 0 for no effect and ±100 for the full control effect.

The experiment is described as follows: qHTS RealTime-Glo MT Cell Viability Assay in HEK293 cells - 24 hour (AID 1224886). Note: top concentration of the series differs between compounds; nearly all actives have a fitted effect of over 50% in size. To be noted: RealTime-Glo luminescence; series mostly up to 76.8 µM; activity change, negative = cytotoxicity: at the top concentration. The text has this: National Center for Advancing Translational Sciences [NCATS]
NIH Chemical Genomics Center [NCGC]
U.S. Environmental Protection Agency [EPA]
National Institutes of Environmental Health Sciences [NIEHS]
National Toxicology Program [NTP]
U.S. Food and Drug Administration [FDA]
Measure of cell viability is critical in the cell-base assay. Analysis of cell viability is necessary for the characterization of cell responses to cytotoxic drugs and environmental stress. A RealTime-Glo MT Cell Viability Assay to monitor cell viability in real time of continues cell culture during 40 hours of compound treatment was used to screen Tox21 10K library compounds in Hek293 cells. The RealTime-Glo MT Cell Viability Assay is a nonlytic, homogeneous, bioluminescent method to measure cell viability in real time using a simple, plate-based method. The assay involves adding NanoLuc luciferase and a cell-permeant prosubstrate to cells in culture. Viable cells reduce the proprietary prosubstrate to generate a substrate for NanoLuc luciferase. This substrate diffuses from cells into the surrounding culture medium, where it is rapidly used by the NanoLuc Enzyme to produce a luminescent signal. The signal correlates with the number of viable cells, making the assay well suited for cytotoxicity studies.
Tox21 Assay Protocol Summary:
The mixture of Hek293 cell suspension and reagents were dispensed at 600cells/6 ul/well in 1536-well tissue culture treated black solid bottom plates using a Multidrop dispenser. After the assay plates were incubated at a 37 C/5% CO2 incubator for 5 hours, 23 nL of compounds dissolved in DMSO, positive and negative controls was transferred to the assay plate by a pintool work station. The plates were incubated at 37 C for 40 hours. The luminescence intensity were measured at 0h, 8h, 16h, 24h, 32h and 40h time points using ViewLux plate reader during compound treatment.
A general note: qHTS replaces the single test concentration by a dilution series.
Consider `CCOC(=O)COc1ccc(Cl)cc1Cl`, for which the “activity change, negative = cytotoxicity” value was -6.17%.

As to `O=c1[nH]oc2c1CCNC2`, the “activity change, negative = cytotoxicity” value is 2.99% [at 35.3 µM].

`C=CC1(C)OC(=O)N(c2cc(Cl)cc(Cl)c2)C1=O` (stereo not given): the Potency result is “inactive”.

With `C[C@]12C=CC(=O)C=C1CC[C@@H]1[C@@H]2CC[C@@]2(C)[C@H]1CC[C@]2(C)O`, the “activity change, negative = cytotoxicity” value is -15.8% [at 35.3 µM].

As for `COC[C@@H](NC(C)=O)C(=O)NCc1ccccc1`, the “activity change, negative = cytotoxicity” value is 4.19% [at 35.3 µM].

Take `C/C=C/CC#N`: the “activity change, negative = cytotoxicity” value is 10.6%.

Regarding `N#CN=C1SCCN1Cc1ccc(Cl)nc1`, the “activity change, negative = cytotoxicity” value is -1.93%.

Regarding `CCOC(=O)N(C)N=O`, the “activity change, negative = cytotoxicity” value was 0.0938%.

As to `CON(C)C(=O)Nc1ccc(Br)cc1`, the “activity change, negative = cytotoxicity” value is -0.0081%.

As for `CCc1cc(OC)c(C[C@H](C)N)cc1OC`, the “activity change, negative = cytotoxicity” value was -26.8%.

On to `Cc1ccc(S(=O)(=O)N[C@@H](CCCCN)C(=O)CCl)cc1`, for which the “activity change, negative = cytotoxicity” value was 6.64% [at 35.3 µM].

Turning to `CCOC(=O)C(SP(=S)(OC)OC)c1ccccc1` (stereo not given), the “activity change, negative = cytotoxicity” value is -2.93%.

As to `CCC1(c2ccccc2)CCC(=O)NC1=O` (stereo not given), the “activity change, negative = cytotoxicity” value was -1.74% [at 35.3 µM].

Consider `CCSC(=O)Cl`, for which the “activity change, negative = cytotoxicity” value was 5.02%.

In the case of `CCCN1CCC[C@@H]2Cc3nc(N)ncc3C[C@H]21`, the “activity change, negative = cytotoxicity” value is -0.435% [at 35.3 µM].

Consider `CCC1(c2cccc(O)c2)CCCCN(C)C1` (stereo not given), for which the “activity change, negative = cytotoxicity” value is -0.409% [at 35.3 µM].

`CC1=C2[C@H]3OC(=O)[C@@H](C)[C@@H]3CC[C@@]2(C)C=CC1=O`: the “activity change, negative = cytotoxicity” value is 6.35% [at 35.3 µM].

For the compound `NNC(N)=O`, the “activity change, negative = cytotoxicity” value was 4.3%.

For the compound `CS(=O)(=O)c1ccc(C(=O)C2C(=O)CCCC2=O)c(Cl)c1COCC(F)(F)F`, the “activity change, negative = cytotoxicity” value was 4.05%.

For the compound `CCOP(=S)(OCC)Oc1ccc(Cl)cc1Cl`, the “activity change, negative = cytotoxicity” value was -1.36%.

With `Cc1ccc2cc(C)ccc2c1`, the “activity change, negative = cytotoxicity” value was 9.42%.

With `CNC(=O)Oc1cc(C)c(N(C)C)c(C)c1`, the “activity change, negative = cytotoxicity” value is -12.3%.

Take `O=C1CCCCC1Cl` (stereo not given): the “activity change, negative = cytotoxicity” value is 8.48%.

Take `BrCCc1ccccc1`: the “activity change, negative = cytotoxicity” value was -6.16%.

As to `CC(=NC#N)N(C)Cc1ccc(Cl)nc1`, the “activity change, negative = cytotoxicity” value was 6.25%.

Regarding `N#CN`, the “activity change, negative = cytotoxicity” value is -0.472% [at 200 µM].

As to `COc1cccc(C=O)c1`, the “activity change, negative = cytotoxicity” value was 3.33%.

For the compound `Cc1ccc2c(c1)C1CN(C)CCC1N2` (stereo not given), the activity change, negative = cytotoxicity is -0.194% [at 15.8 µM].

Take `C=C1CC[C@@]2(O)[C@H]3Cc4ccc(O)c5c4[C@@]2(CCN3CC2CC2)[C@H]1O5`: the “activity change, negative = cytotoxicity” value is 3.69% [at 35.3 µM].

As for `CCCC(C)(COC(N)=O)COC(N)=O`, the “activity change, negative = cytotoxicity” value was 4.2%.

Consider `CCC(=O)OC1(c2ccccc2)CCN(C)CC1`, for which the “activity change, negative = cytotoxicity” value was -14.3%.

For `CCOC(=O)c1ncn2c1CN(C)C(=O)c1c(I)cccc1-2`, the “activity change, negative = cytotoxicity” value is 0.33% [at 35.3 µM].

Regarding `CCN1CCCC1CNC(=O)C(O)(c1ccccc1)c1ccccc1` (stereo not given), the “activity change, negative = cytotoxicity” value is -3.8% [at 35.3 µM].

As for `C=C1C[C@@H]2[C@H](CC[C@]3(C)C(=O)CC[C@@H]23)[C@@]2(C)C=CC(=O)C=C12`, the “activity change, negative = cytotoxicity” value was -1.26% [at 35.3 µM].

Take `C#CC(C)(C)O`: the “activity change, negative = cytotoxicity” value is 4.22%.

Regarding `CCC(CC)(CNC(=O)CCCO)c1cccc(OC)c1`, the “activity change, negative = cytotoxicity” value was 2.14% [at 35.3 µM].

Take `CCOC(=O)CCl`: the “activity change, negative = cytotoxicity” value is 14.7%.

With `CC(C)(C)NC[C@H](O)c1ccc(O)cc1Cl`, the “activity change, negative = cytotoxicity” value is 4.98% [at 35.3 µM].

On to `[O-][Br+2]([O-])O`, for which the “activity change, negative = cytotoxicity” value was -0.0204% [at 35.3 µM].

Consider `CN1COCN(Cc2cnc(Cl)s2)/C1=N\[N+](=O)[O-]`, for which the “activity change, negative = cytotoxicity” value is 3.12%.

(Values after PubChem BioAssay (Tox21).)
